Several values for one entry are separate records, joined by “and”; a condition that tells them apart may be missing. Equal values may be shown once. Activity calls are given as the source filed them. Unless noted, calls come from the whole dose curve.

A short description of experiment [1]: Cellular Toxicity (caspase-3) Jurkat (AID 655; active = well fitted curve in the direction sought with a large enough effect; inconclusive = small, poorly fitted or top-dose-only effect, or another doubt; inactive = no such curve, though single readings can be large; an effect the other way counts as inactive or inconclusive;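 note: cells exposed to compound for 16 h at 37 °C before reading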). As to conditions: Jurkat caspase-3 activation, luminescence, DMSO = 0%, tamoxifen = 100%; at 92.2 µM (top of the series). Put shortly: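 Jurkat cells (5000/well) in complete medium were treated with compounds for 16 hr at 37 °C, then Caspase-Glo 3/7 luminescence was read after 20 min at room temperature. Data normalized to DMSO (basal) and 100 uM tamoxifen (100%); AC50 from Hill fit.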

Experiment [2] can be described thus: Cell Viability - LYMP2-001 (AID 921; active = well fitted curve in the direction sought with a large enough effect; inconclusive = small, poorly fitted or top-dose-only effect, or another doubt; inactive = no such curve, though single readings can be large; an effect the other way counts as inactive or inconclusive; note: nearly all actives have a fitted effect of over 70% in size; note: potency is the fitted concentration of half-maximal effect). Put shortly:
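Human lymphoblastoid cells (Coriell), 2500 per well, were preincubated 5 hr at 37 C, then exposed to compounds in complete medium for 24 hr at 37 C. Cellular ATP was read by CellTiter-Glo luminescence; AC50 from Hill fits of concentration-response data.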

Experiment [3] can be described thus: MultiTox-Fluor Cytotoxicity Assay - LYMP1-001 - Live Cells (AID 947; active = well fitted curve in the direction sought with a large enough effect; inconclusive = small, poorly fitted or top-dose-only effect, or another doubt; inactive = no such curve, though single readings can be large; an effect the other way counts as inactive or inconclusive; note: potency is the fitted concentration of half-maximal effect).
Experiment [4] is described as follows: Cell Viability - LYMP1-003 - Assay at 24 hr (AID 963; active = well fitted curve in the direction sought with a large enough effect; inconclusive = small, poorly fitted or top-dose-only effect, or another doubt; inactive = no such curve, though single readings can be large; an effect the other way counts as inactive or inconclusive; note: potency is the fitted concentration of half-maximal effect). Put shortly: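 Cytotoxicity is scored as a concentration-dependent fall in ATP-linked luciferase signal in human lymphoblastoid LYMP1-003 cells treated 24 hr at 37 C in complete culture medium.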
The target of experiment [5] is Estrogen receptor (Homo sapiens) (UniProt P03372). Put plainly: qHTS assay for small molecule antagonists of estrogen receptor alpha signaling (AID 588513; active = well fitted curve in the direction sought with a large enough effect in the signal ratio, with a control signal flat, not every such curve was filed as active; inconclusive = small, poorly fitted or top-dose-only effect, or effect the other way, or a change in a side signal; inactive = no such curve, though single readings can be large or run the other way; the % refers to the signal ratio; note: potency is the fitted concentration of half-maximal effect). Put shortly: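 ER-alpha-UAS-bla GripTite HEK 293 cells in medium with 2% charcoal/dextran-treated FBS were preincubated 4 h at 37 C, dosed with compound (1:2 titration), stimulated with 0.5nM 17-beta-estradiol for 18 h, then read by CCF4 beta-lactamase fluorescence.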
Chain of Estrogen receptor (Homo sapiens) (P03372 whole entry, looked up): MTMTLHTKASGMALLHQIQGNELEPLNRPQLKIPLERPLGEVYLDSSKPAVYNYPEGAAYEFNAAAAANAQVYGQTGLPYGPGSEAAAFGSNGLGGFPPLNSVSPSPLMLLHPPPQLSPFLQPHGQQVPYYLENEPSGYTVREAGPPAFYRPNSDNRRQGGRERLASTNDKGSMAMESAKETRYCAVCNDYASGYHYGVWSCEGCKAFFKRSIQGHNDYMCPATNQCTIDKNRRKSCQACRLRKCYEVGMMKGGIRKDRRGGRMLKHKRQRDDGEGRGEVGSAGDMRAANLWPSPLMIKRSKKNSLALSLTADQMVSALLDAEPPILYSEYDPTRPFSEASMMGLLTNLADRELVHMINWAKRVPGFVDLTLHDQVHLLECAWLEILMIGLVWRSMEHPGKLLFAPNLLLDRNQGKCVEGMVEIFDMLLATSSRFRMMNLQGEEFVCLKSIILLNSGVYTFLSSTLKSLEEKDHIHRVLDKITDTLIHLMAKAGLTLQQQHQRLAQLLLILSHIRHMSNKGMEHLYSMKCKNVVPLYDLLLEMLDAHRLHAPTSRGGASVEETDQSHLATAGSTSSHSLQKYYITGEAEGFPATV

Experiment [6] shares this target. Put plainly: qHTS assay for small molecule agonists of estrogen receptor alpha signaling (AID 588514).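 Note: 0% = vehicle only and 100% = reference agonist; nearly all actives have a fitted effect of over 70% in size.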 Put shortly:
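Efficacy is expressed against 20 nM 17-beta-estradiol (100%) and DMSO basal (0%); EC50 from Hill equation. Assay: beta-lactamase reporter in ER-alpha-UAS-bla HEK 293 cells, 18 h compound incubation, CCF4 detection.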

Experiment [7] concerns the target Peroxisome proliferator-activated receptor gamma (Homo sapiens) (UniProt P37231). Put plainly: qHTS assay for small molecule agonists of peroxisome proliferator-activated receptor gamma signaling (AID 588536; active = well fitted curve in the direction sought with a large enough effect in the signal ratio, with a control signal flat, not every such curve was filed as active; inconclusive = small, poorly fitted or top-dose-only effect, or effect the other way, or a change in a side signal; inactive = no such curve, though single readings can be large or run the other way; the % refers to the signal ratio;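 note: 0% = DMSO basal wells and 100% = rosiglitazone at 2 µM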). Put shortly: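 Compound treatment: 16 h, 37 C, HEK293 GeneBLAzer cells. Detection: CCF4, 2 h RT. Values: Hill-fit EC50, efficacy as % of 2 uM rosiglitazone.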

Experiment [8] addresses Vitamin D3 receptor (Homo sapiens) (UniProt P11473). Description: qHTS assay for small molecule agonists of vitamin D receptor signaling (AID 588543).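 Note: 0% = DMSO basal and 100% = reference agonist control.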 Put shortly: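 GeneBLAzer VDR-UAS-bla HEK293T cells in 2% charcoal-stripped FBS medium were dosed with compound titrations for 16 h at 37 °C; CCF4 β-lactamase readout (405 nm ex, 460/530 nm em). EC50 and efficacy from Hill fits, normalized to 50 nM calcitriol (100%) and DMSO (0%).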

Experiment [9] in a line: qHTS assay for small molecule agonists of retinoid X receptor alpha signaling (AID 588544).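 For activation: 0% = DMSO basal wells and 100% = reference agonist.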 Conditions: HEK293T RXRa-UAS-bla, beta-lactamase reporter, 18 h; 530 nm emission.
The target of experiment [10] is Retinoic acid receptor RXR-alpha (Homo sapiens) (UniProt P19793). The experiment is described as above.
Chain of Retinoic acid receptor RXR-alpha (Homo sapiens) (P19793 whole entry, looked up): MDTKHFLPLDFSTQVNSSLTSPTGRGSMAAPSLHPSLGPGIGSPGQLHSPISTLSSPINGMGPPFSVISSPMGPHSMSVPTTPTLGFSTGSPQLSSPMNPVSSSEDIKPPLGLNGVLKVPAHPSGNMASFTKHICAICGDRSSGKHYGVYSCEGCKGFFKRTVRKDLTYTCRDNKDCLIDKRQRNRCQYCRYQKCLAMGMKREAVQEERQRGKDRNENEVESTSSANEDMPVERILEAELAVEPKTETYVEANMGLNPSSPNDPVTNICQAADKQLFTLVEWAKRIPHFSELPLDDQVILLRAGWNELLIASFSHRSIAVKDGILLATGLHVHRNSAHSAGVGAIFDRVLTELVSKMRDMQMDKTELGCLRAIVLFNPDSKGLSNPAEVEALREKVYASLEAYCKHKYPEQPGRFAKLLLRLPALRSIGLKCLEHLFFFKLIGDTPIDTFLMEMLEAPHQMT
For experiment [11], the target named is Voltage-gated inwardly rectifying potassium channel KCNH2 (Homo sapiens) (UniProt Q12809). Put plainly: qHTS Assay for Small Molecule Inhibitors of the Human hERG Channel Activity (AID 588834; active = well fitted curve in the direction sought with a large enough effect; inconclusive = small, poorly fitted or top-dose-only effect, or another doubt; inactive = no such curve, though single readings can be large; an effect the other way counts as inactive or inconclusive;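 note: top concentration of the series differs between compounds; % is set by controls: 0 for no effect and ±100 for the full control effect; lower thallium flux fluorescence means stronger hERG block; nearly all actives have a fitted effect of over 50% in size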). Put shortly: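 In hERG-transduced U2OS cells, dye-loaded for 1 hr at room temperature in dark, test compounds incubated 10 min at 37 °C before thallium stimulation. AC50 values derived by Hill modelling of concentration-response.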
Chain of Voltage-gated inwardly rectifying potassium channel KCNH2 (Homo sapiens) (Q12809 whole entry, looked up): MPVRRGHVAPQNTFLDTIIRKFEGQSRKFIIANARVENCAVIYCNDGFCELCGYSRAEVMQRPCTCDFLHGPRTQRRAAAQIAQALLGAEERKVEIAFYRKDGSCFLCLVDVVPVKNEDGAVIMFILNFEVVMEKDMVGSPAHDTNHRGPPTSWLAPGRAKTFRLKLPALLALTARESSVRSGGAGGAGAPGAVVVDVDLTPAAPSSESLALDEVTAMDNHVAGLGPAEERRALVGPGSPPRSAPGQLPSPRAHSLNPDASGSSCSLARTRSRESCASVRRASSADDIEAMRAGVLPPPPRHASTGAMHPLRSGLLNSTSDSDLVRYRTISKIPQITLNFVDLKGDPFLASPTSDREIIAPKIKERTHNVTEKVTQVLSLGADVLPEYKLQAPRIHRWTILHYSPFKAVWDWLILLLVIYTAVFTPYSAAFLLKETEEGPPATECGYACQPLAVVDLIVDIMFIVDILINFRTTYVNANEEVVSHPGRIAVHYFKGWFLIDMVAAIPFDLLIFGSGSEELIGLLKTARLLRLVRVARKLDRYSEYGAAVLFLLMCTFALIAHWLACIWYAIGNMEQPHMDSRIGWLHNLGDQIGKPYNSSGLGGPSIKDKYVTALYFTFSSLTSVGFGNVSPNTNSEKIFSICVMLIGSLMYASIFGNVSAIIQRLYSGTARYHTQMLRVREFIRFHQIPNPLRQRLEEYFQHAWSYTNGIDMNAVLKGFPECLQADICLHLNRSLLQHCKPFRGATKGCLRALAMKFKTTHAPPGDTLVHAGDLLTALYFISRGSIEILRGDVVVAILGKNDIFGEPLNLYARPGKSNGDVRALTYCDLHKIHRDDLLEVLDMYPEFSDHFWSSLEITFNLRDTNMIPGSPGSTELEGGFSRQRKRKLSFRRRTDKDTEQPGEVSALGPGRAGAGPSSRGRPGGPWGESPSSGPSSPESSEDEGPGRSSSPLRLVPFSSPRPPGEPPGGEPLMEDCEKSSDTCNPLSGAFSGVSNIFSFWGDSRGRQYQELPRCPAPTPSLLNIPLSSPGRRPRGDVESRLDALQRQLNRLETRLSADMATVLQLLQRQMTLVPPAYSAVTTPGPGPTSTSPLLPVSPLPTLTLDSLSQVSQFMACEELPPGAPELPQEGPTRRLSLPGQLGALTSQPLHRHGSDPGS

Experiment [12] in a line: qHTS assay for small molecule activators of the p53 signaling pathway (AID 651743; active = well fitted activation curve with a large enough effect in the signal ratio, not every such curve was filed as active; inconclusive = small, poorly fitted or top-dose-only effect, or a change in a side signal; the % refers to the signal ratio; note: % of control where 0% means no effect). As to conditions: HCT-116 p53RE-bla, beta-lactamase FRET ratio, 16 h; activation: stronger effect = higher value. Put shortly: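 Agonist-mode quantitative HTS in HCT-116 cells carrying a p53-response-element beta-lactamase reporter; 16 h compound treatment at 37 C, then FRET substrate loading for 2 h at room temperature and fluorescence read.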

The nature of experiment [13]: qHTS assay for small molecule disruptors of the mitochondrial membrane potential - 1 hr assay (AID 651754). Note: % is set by controls: 0 for no effect and ±100 for the full control effect; nearly all actives have a fitted effect of over 35% in size. Put shortly: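 Loss of mitochondrial potential shifts the cationic dye from red mitochondrial aggregates to green cytoplasmic monomers. Cells (HepG2) are treated with compound for 1 hr before a 30 min dye incubation at 37C.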
Experiment [14] is described as follows: qHTS assay for small molecule disruptors of the mitochondrial membrane potential - 5 hr assay (AID 651755). Note: % is set by controls: 0 for no effect and ±100 for the full control effect; nearly all actives have a fitted effect of over 40% in size. Put shortly: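 Seed HepG2 overnight, add compound, incubate 5 hr at 37C and 5% CO2, stain 30 min with Mito-MPS, then measure monomer (490/535 nm) and aggregate (540/590 nm) fluorescence.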
Experiment [15] deals with Tumor necrosis factor (Homo sapiens) (UniProt P01375). Description: qHTS assay to identify small molecules that stimulate Tumor Necrosis Factor-alpha (TNF-alpha) secretion (AID 651757; active = well fitted curve in the direction sought with a large enough effect in the signal ratio; inconclusive = small, poorly fitted or top-dose-only effect, or a change in a side signal; inactive = no such curve, though single readings can be large or run the other way; the % refers to the signal ratio; note: 0% is about no effect). Put shortly: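 Human monocytic THP-1 cells are plated, treated with compound and held at 37 C for 17 hrs. Labeled anti-TNF-alpha antibody mixture is then added; after 3 hr at room temperature, TR-FRET signal reports secreted TNF-alpha.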
Chain of Tumor necrosis factor (Homo sapiens) (P01375 whole entry, looked up): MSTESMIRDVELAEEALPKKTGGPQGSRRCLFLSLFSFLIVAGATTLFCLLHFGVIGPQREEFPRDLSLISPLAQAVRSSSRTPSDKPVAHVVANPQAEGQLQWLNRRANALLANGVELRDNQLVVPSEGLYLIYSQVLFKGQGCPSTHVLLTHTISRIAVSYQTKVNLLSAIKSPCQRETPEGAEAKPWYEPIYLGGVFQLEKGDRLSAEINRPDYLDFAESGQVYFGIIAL

Experiment [16] in a line: qHTS assay for small molecule agonists of the antioxidant response element (ARE) signaling pathway measured by Nrf2-dependant transcriptional activity (AID 720636; active = well fitted curve in the direction sought with a large enough effect in the repeat runs; inconclusive = weak or mixed curves; inactive = no such curve, though single readings can be large; an effect the other way counts as inactive or inconclusive; note: potency is the fitted concentration of half-maximal effect; for activation: % of control where 0% means no effect). Put shortly: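 Quantitative HTS format in HepG2 cells stably expressing an ARE-luciferase reporter; 16 hr compound treatment at 37 C, luciferase signal detected with ONE-Glo.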
A short description of experiment [17]: qHTS assay for small molecule antagonists of the retinoid-related orphan receptor gamma (ROR-gamma) signaling pathway - cell viability counter screen (AID 720652; active = well fitted curve in the direction sought with a large enough effect in the repeat runs; inconclusive = weak or mixed curves; inactive = no such curve, though single readings can be large; an effect the other way counts as inactive or inconclusive;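 note: CHO reporter cells with doxycycline-induced ROR-gamma expression; compound exposure lasted 16 hr before ATP read; % is set by controls: 0 for no effect and ±100 for the full control effect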). Put shortly: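 Steps: seed CHO cells bearing TET-inducible ROR and ROR response element-luciferase; rest 5 hr at 37 C; add compound, then doxycycline; incubate 16 hr; add CellTiter-Glo and read luminescence as ATP-based viability.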

Experiment [18] is described as follows: qHTS assay for cell viability of the p53RE-bla HCT-116 cell line (AID 743292; active = well fitted curve in the direction sought with a large enough effect; inconclusive = small, poorly fitted or top-dose-only effect, or another doubt; inactive = no such curve, though single readings can be large; an effect the other way counts as inactive or inconclusive; note: % is set by controls: 0 for no effect and ±100 for the full control effect; nearly all actives have a fitted effect of over 55% in size). Put shortly:
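Viability of compound-treated p53RE-bla HCT-116 cells is taken from ATP-dependent luciferase luminescence. Treatment lasts 16 h at 37 C after a 5 h settling period; detection follows 30 min at room temperature.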

For experiment [19], the target named is Nuclear receptor subfamily 1 group I member 2 (Rattus norvegicus) (UniProt Q9R1A7). Description: qHTS assay for small molecule activators of the rat pregnane X receptor (rPXR) signaling pathway (AID 651751; call rule not given here; note: 0% is about no effect). As to conditions: rPXR reporter cells, luciferase (One-Glo), 24 h.
Chain of Nuclear receptor subfamily 1 group I member 2 (Rattus norvegicus) (Q9R1A7 whole entry, looked up): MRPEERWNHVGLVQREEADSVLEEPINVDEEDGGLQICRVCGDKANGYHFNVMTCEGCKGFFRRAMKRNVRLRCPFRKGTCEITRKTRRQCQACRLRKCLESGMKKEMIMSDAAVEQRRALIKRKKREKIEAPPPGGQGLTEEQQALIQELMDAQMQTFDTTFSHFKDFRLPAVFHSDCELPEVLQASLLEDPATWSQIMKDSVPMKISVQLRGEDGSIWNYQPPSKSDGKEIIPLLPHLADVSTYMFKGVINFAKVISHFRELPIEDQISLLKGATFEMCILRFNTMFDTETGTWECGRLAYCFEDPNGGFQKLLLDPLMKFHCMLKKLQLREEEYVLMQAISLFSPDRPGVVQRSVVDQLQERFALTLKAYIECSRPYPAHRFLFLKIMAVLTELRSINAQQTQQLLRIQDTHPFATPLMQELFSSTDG
A short description of experiment [20]: qHTS assay for small molecule activators of the human pregnane X receptor (PXR) signaling pathway (AID 720659; call rule not given here; note: 0% is about no effect).

Chain of Peroxisome proliferator-activated receptor gamma (Homo sapiens) (P37231 whole entry, looked up): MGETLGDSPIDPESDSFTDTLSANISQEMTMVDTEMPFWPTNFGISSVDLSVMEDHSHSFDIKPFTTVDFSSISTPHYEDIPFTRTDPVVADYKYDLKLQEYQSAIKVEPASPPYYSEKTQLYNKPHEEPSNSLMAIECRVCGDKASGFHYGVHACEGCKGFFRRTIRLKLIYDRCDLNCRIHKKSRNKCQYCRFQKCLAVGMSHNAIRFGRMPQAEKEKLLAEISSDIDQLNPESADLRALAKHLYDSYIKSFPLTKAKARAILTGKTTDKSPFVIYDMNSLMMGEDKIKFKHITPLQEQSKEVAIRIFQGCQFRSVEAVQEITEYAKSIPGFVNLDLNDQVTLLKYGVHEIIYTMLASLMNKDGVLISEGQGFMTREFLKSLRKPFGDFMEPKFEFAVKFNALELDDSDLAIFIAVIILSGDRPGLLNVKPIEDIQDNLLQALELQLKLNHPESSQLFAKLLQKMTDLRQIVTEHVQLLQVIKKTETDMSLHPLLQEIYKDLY
Chain of Vitamin D3 receptor (Homo sapiens) (P11473 whole entry, looked up): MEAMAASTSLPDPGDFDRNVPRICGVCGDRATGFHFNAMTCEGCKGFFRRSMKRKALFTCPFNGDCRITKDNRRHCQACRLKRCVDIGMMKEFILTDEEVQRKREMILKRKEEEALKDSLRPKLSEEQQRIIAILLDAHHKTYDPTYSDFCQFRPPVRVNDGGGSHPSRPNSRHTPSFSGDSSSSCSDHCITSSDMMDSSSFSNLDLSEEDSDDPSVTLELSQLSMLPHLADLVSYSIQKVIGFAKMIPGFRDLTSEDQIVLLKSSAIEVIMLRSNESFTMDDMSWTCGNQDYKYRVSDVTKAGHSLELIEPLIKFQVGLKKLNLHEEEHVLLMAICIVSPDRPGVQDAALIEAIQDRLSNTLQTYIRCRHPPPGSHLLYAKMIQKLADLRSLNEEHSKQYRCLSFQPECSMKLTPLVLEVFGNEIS

In the case of `CC1(C)CC(N=C=O)CC(C)(CN=C=O)C1` (stereo not drawn), in experiment [1], the caspase-3 activation is 0.941% (inactive). Also, the Potency result in experiment [2], in [3], in experiment [4], in experiment [5], in experiment [6] and in experiment [11] was “inactive” each time. The Potency entry in experiment [13], in experiment [14], in [16], in [17] and in experiment [18] was “inactive” in each case. The result in experiment [7], in [8], in experiment [10], in [15] and in experiment [20] was inactive. Further, the max response in experiment [9] was 0.0281% and -13.4%; in experiment [19] it was 1.05% (inactive) and -0.823% (inactive). In addition, the activation in [12] is 0.263% (inactive) and 0.482% (inactive).
Regarding `CCCCOCCO`, the caspase-3 activation in experiment [1] was 0.121% (inactive) and 0.365% (inactive). In addition, the Potency result in experiment [2], in [3], in experiment [4], in [5], in [6] and in [11] was “inactive” throughout. Also, the Potency entry in experiment [13], in [14], in [16], in [17] and in experiment [18] was “inactive” each time. The molecule was classed as inactive in experiment [7], in [8], in experiment [10], in [15] and in experiment [20]. The max response in [9] was -6.03% and -11.6% and -17.6%. In [12], the activation was -0.263% (inactive) and -0.796% (inactive) and -1.77% (inactive).
For the molecule `C=CC(=O)OCCOCCOCCOCCOC(=O)C=C`, the Potency in experiment [2] was 15.8 µM (active); in experiment [3] it was 31.6 µM (active) and 39.8 µM (active); in experiment [4] it was 31.6 µM (active) and 39.8 µM (active); in experiment [5] it was 39.8 µM [inconclusive] (active); in experiment [16], 66.8 µM (active). Besides, the call in experiment [8], in experiment [15] and in [20] was inactive. The Potency result in experiment [11], in experiment [13], in [14], in experiment [17] and in experiment [18] was “inactive” each time. Besides, the activation in [12] is 28.9% (inactive) and 15.6% (inactive).
In the case of `NC1=NC(S)C2N=CN=C2N1` (stereo not drawn), the molecule was classed as inactive in experiment [8]. Besides, the Potency result in [11], in [13], in experiment [14] and in [16] was “inactive” in each case. In addition, the max response in experiment [19] was -3.62% (inactive).
For the molecule `ClCCCl`, the caspase-3 activation in experiment [1] was 2.03% (inactive). The Potency entry in experiment [2], in experiment [3], in experiment [4], in [5], in experiment [6] and in [11] was “inactive” throughout. The Potency result in experiment [13], in experiment [14], in experiment [16], in [17] and in experiment [18] was “inactive” in each case. The molecule was classed as inactive in [7], in experiment [8], in experiment [10], in experiment [15] and in experiment [20]. Besides, the max response in experiment [9] is -4.78% and -12% and 1.75%; in experiment [19], 1.44% (inactive) and 0.0885% (inactive) and 1.57% (inactive). Further, the activation in experiment [12] is 0.154% (inactive) and -1.95% (inactive) and -0.964% (inactive).
In the case of `Cc1ccc([N+](=O)[O-])c(C)c1`, in [1], the caspase-3 activation was 0.882% (inactive). Moreover, the Potency entry in experiment [2], in experiment [3], in [4], in experiment [5], in experiment [6] and in experiment [11] was “inactive” each time. Besides, the Potency entry in experiment [13], in experiment [14], in experiment [16], in experiment [17] and in experiment [18] was “inactive” throughout. The molecule was called inactive in experiment [7], in [8], in experiment [10], in experiment [15] and in experiment [20]. The max response is -5.33% and -0.658% in [9]; 3.04% (inactive) and -0.0498% (inactive) in [19]. In experiment [12], the activation is 0.814% (inactive) and -2.3% (inactive).
On to `O=C(O)c1ccc(O)cc1O`, for which the caspase-3 activation in experiment [1] was -0.639% (inactive) and 0.659% (inactive). Also, the Potency entry in [2], in [3], in experiment [4], in experiment [11], in [13] and in [14] was “inactive” in each case. The Potency entry in experiment [16], in [17] and in [18] was “inactive” in each case. Further, the outcome in experiment [7], in [8], in [10], in experiment [15] and in experiment [20] was inactive. Further, the max response in experiment [9] is -5.03% and -19.7%; in [19], 10.9% (inactive) and 2.3% (inactive). In addition, the activation in [12] is -0.261% (inactive) and 0.22% (inactive).
For `CCO`, the caspase-3 activation in experiment [1] is -0.073% (inactive). For the same molecule, the Potency entry in [2], in experiment [3], in experiment [4], in experiment [5], in experiment [6] and in experiment [11] was “inactive” each time. Besides, the Potency entry in experiment [13], in [14], in experiment [16], in experiment [17] and in experiment [18] was “inactive” each time. For the same molecule, the molecule was called inactive in experiment [7], in [8], in experiment [10], in experiment [15] and in [20]. Further, the max response in experiment [9] is 1.82%; in experiment [19] it was 0.289% (inactive). The activation in experiment [12] was -1.86% (inactive).
In the case of `Clc1cc(Cl)c(Cl)c(Cl)c1Cl`, the caspase-3 activation in experiment [1] is 1.31% (inactive). Moreover, the Potency result in [2], in experiment [3], in [4], in experiment [5], in [6] and in experiment [11] was “inactive” in each case. For the same molecule, the Potency entry in [13], in experiment [14], in experiment [16], in [17] and in experiment [18] was “inactive” each time. The call in [8], in experiment [10], in experiment [15] and in experiment [20] was inactive. The max response is -1.44% and -10.6% in experiment [9]; 0.274% (inactive) and 3.7% (inactive) in [19]. Further, in experiment [12], the activation is -3.68% (inactive) and 2.1% (inactive).
For the molecule `OCCNCCO`, the caspase-3 activation in experiment [1] was 2.36% (inactive). For the same molecule, the Potency result in [2], in [3], in experiment [4], in [5], in [6] and in experiment [11] was “inactive” throughout. Moreover, the Potency entry in experiment [13], in experiment [14], in experiment [16], in experiment [17] and in experiment [18] was “inactive” in each case. The molecule was classed as inactive in experiment [8], in experiment [10], in experiment [15] and in [20]. Moreover, the max response in [9] is -28.3% and -18.3%.

These data come from PubChem BioAssay (NCATS).
